From ChEMBL document CHEMBL3988442, “University of Dundee, Small-Polar-MMV Screening Library” (2021)
Hit rate of the full screen: of about 48,000 compounds, about 13,000 (27%) showed an effect of 50% or more. The list shows a part of the results.

These compounds were tested on Wolbachia pipientis (assay: Anti-Wolbachia Cell-Based Screen). Details: 5 µM.
Format: functional
Set-up: scale not given: in the data most compounds retested in dose-response had high values
`CN(Cc1nc2ccccc2[nH]1)C(=O)CN(C)c1ccc(Cl)cn1` was tested, and the “Percent Effect” value was 9.224%.
`COc1cc2nc3n(c(=O)c2cc1OC)CCN(C)CC3` was tested, and the “Percent Effect” value was -3.498%.
In the case of `CN(C)C(=O)N1CCO[C@@H]2CC(COCc3cccnc3)C[C@H]21.O=C(O)C(F)(F)F` (stereo not given in full), the “Percent Effect” value is reported as 103.1%.
`CCN(CC1CCOCC1)C(=O)CCNC(=O)c1ccccc1F` was tested, and the “Percent Effect” value was -3.146%.
In the case of `CCCNc1ncc(CN2CCN(C)C(=O)C2C)cn1` (stereo not given), the “Percent Effect” value is reported as -4.636%.
For `COc1ccc2c(C)c(C(=O)NC3CCOCC3)oc2c1`, the “Percent Effect” value was -11.52%.
For `Cc1ccc(CNCC2CCCn3ccnc32)s1` (stereo not given), the “Percent Effect” value was -4.636%.
For `CCN1CC(CN(C)Cc2nc(-c3ccc(F)cc3)oc2C)CC1=O` (stereo not given), the “Percent Effect” value was 117.1%.
In the case of `O=c1[nH]nc(CCCN2CCOCC2)n1-c1ccc(F)cc1F`, the “Percent Effect” value is reported as 93.86%.
With `COc1ccc(C)cc1NC(=O)Nc1cnc(N2CCN(C)CC2)nc1` the “Percent Effect” value was -7.75%.
With `Cc1cccc(S(=O)(=O)N2CCC3(CC2)CC(N(C)C)CO3)c1` (stereo not given) the “Percent Effect” value was -10.34%.
`CC(=O)N1CCC(NC(=O)c2ccccc2-n2cnnn2)CC1` was tested, and the “Percent Effect” value was 3.237%.
For `COCCN1CCO[C@@H]2CN(Cc3ccccc3OC)C[C@@H]2C1.O=C(O)C(F)(F)F.O=C(O)C(F)(F)F`, the “Percent Effect” value was 1.646%.
In the case of `CN1CCN(S(=O)(=O)c2cccc(S(=O)(=O)C3CCS(=O)(=O)C3)c2)CC1` (stereo not given), the “Percent Effect” value is reported as 83.09%.
In the case of `O=C(O)[C@@H]1CCN(C(=O)c2ccccn2)[C@@H]1c1ccc(F)cc1`, the “Percent Effect” value is reported as 129.5%.
`CCN1CC2(CCN(C(=O)C(C)Oc3ccc(F)cc3F)CC2)OC1=O` (stereo not given) was tested, and the “Percent Effect” value was -0.4228%.
With `CCc1csc(NC(=O)NCc2ccccn2)n1` the “Percent Effect” value was -8.56%.
For `COCCCC(=O)N1CCC(Nc2cccnn2)CC1`, the “Percent Effect” value was 100.5%.
For `CS(=O)(=O)NC1CCN(CCc2ccccc2)CC1`, the “Percent Effect” value was -1.788%.
With `Cc1cc(C)n(CC(C)NC(=O)c2cc(CN3CCC(O)CC3)on2)n1` (stereo not given) the “Percent Effect” value was -12.5%.
In the case of `O=C(Nc1cc(F)ccc1OCC1CCCO1)c1ccc(O)nc1` (stereo not given), the “Percent Effect” value is reported as 10.58%.
`COCCC(=O)N1Cc2nc3c(C)c(-c4cccs4)nn3c(O)c2C1` was tested, and the “Percent Effect” value was 108.4%.
`Cc1ccc(-c2nccn2-c2ccc(OC3CCN(C)CC3)cc2)o1` was tested, and the “Percent Effect” value was 109.9%.
For `Cc1c(C(=O)OCC2CC(=O)N(c3ccccc3)C2)cnn1C(C)C` (stereo not given), the “Percent Effect” value was 4.999%.
With `Cc1noc(C)c1CN1C[C@@H](NS(=O)(=O)N(C)C)[C@H](C(C)C)C1` the “Percent Effect” value was -5.186%.
`CCn1ncc2c1CCCC2NCc1cccc2c1OCCO2` (stereo not given) was tested, and the “Percent Effect” value was 5.32%.
In the case of `CCO[C@H]1CO[C@@]2(CCCN(C(=O)c3ccc(OC)c(F)c3)C2)C1`, the “Percent Effect” value is reported as -0.1252%.
In the case of `Cc1nc(C)c(CC(=O)N2C[C@@H](C(=O)O)[C@H](c3ccccc3C)C2)s1`, the “Percent Effect” value is reported as -4.112%.
`Cc1cc(NC(=O)CN2CCn3c(nnc3C(C)C)C2)on1` was tested, and the “Percent Effect” value was -16.14%.
With `Cc1noc(C)c1CNC(=O)Nc1ccc(N2CCSCC2)cc1` the “Percent Effect” value was 101.4%.
`Cc1ncsc1CCN(C)Cc1ccc(Br)o1` was tested, and the “Percent Effect” value was 8.382%.
With `N#Cc1cccc(C(=O)N2CCC(Nc3cccnn3)CC2)c1` the “Percent Effect” value was 94.09%.
For `CCC(CNC(=O)Cc1c(C)noc1C)N1CCCC1` (stereo not given), the “Percent Effect” value was 6.109%.
`Cc1noc(C)c1CN1Cc2cnn(C)c2C(COCC2CC2)C1.O=C(O)C(F)(F)F.O=C(O)C(F)(F)F` (stereo not given) was tested, and the “Percent Effect” value was -11.34%.
In the case of `Cc1csc(N2CCN(C(=O)Cc3ccsc3)CC2)n1`, the “Percent Effect” value is reported as 4.933%.
`Cc1oc2nc[nH]c(=O)c2c1C(=O)N1CCCC(n2cccn2)C1` (stereo not given) was tested, and the “Percent Effect” value was -6.627%.
With `CC(C)NC(=O)N1CCC2(CC(=O)N(c3ccsc3)C2)C1` (stereo not given) the “Percent Effect” value was 94%.
`COc1c(C2CCCN2CC(=O)Nc2nc(C)cs2)c(C)nn1C` (stereo not given) was tested, and the “Percent Effect” value was -2.535%.
`COc1cccc(C(=O)N2CCCCC2CNC(N)=O)c1` (stereo not given) was tested, and the “Percent Effect” value was 4.596%.
With `O=C(NCCCOCC1CC1)Nc1cccnc1N1CCOCC1` the “Percent Effect” value was -4.484%.
In the case of `CCCC1c2cccn2CCN1S(=O)(=O)N1CCOCC1` (stereo not given), the “Percent Effect” value is reported as 118.3%.
With `N#Cc1ncn(CCC(=O)Nc2cccc(Cl)c2)n1` the “Percent Effect” value was 93.03%.
`O=C(CC1CC1)NCc1cn2c(n1)CN(Cc1cccc(F)c1)CC2.O=C(O)C(F)(F)F` was tested, and the “Percent Effect” value was 2.246%.
In the case of `O=C(c1cc(-c2ccn(CC3CC3)n2)n2ccccc12)N1CCCO1`, the “Percent Effect” value is reported as -14.88%.
With `NC(=O)c1cccc2nc([C@H]3CCN(Cc4ccccc4F)C3)[nH]c12` the “Percent Effect” value was 1.754%.
In the case of `CCC(O)CN1CCN(C(=O)c2cccn2Cc2cccs2)CC1` (stereo not given), the “Percent Effect” value is reported as -10.05%.
`Cc1nc(CN2CC[C@H](OCC3CC3)[C@@H]2Cc2cccnc2)cs1.O=C(O)C(F)(F)F.O=C(O)C(F)(F)F` was tested, and the “Percent Effect” value was 110.4%.
For `CC(C)c1cc(C(=O)N2CCN(c3cccc(C(=O)O)c3)CC2)n(C)n1`, the “Percent Effect” value was 1.445%.
In the case of `CC[C@@]1(O)CCN(CCCOc2ccc(C(N)=O)cc2)C[C@H]1O`, the “Percent Effect” value is reported as 95.4%.
In the case of `CC(C)N1CCCC(CNC(=O)Cc2csc(-c3cccnc3)n2)C1` (stereo not given), the “Percent Effect” value is reported as 3.537%.
With `CCC(C)(C)C(=O)N1CCN(C2=NCC(C)S2)CC1` (stereo not given) the “Percent Effect” value was -0.6002%.
In the case of `COCCN1C(=O)CC[C@]12CC[C@@H](NC(=O)c1cc(C)on1)CC2`, the “Percent Effect” value is reported as -11.81%.
In the case of `COc1cccc(CC(=O)N2Cc3nccn3CC(CN(C)C)C2)c1` (stereo not given), the “Percent Effect” value is reported as 80.89%.
In the case of `Cc1nc(C)c(C(=O)N2CCCN(Cc3cnn(C)c3)CC2)s1`, the “Percent Effect” value is reported as 16.21%.
In the case of `CCOCCN1CCN(CC(=O)NC2(C#N)CCCC2)CC1CC` (stereo not given), the “Percent Effect” value is reported as -13.43%.
`Cc1n[nH]c(C)c1CCNC(=O)C1CCCN(CC(N)=O)C1` (stereo not given) was tested, and the “Percent Effect” value was -16.53%.
`CN1CCOC[C@H]1c1nc(C(C)(C)C)c[nH]1` was tested, and the “Percent Effect” value was 12.45%.
For `O=C(O)c1cccnc1CN1CCCC1CCc1ccccc1` (stereo not given), the “Percent Effect” value was 101.7%.
In the case of `CCS(=O)(=O)N(C)C1CCN(C(=O)c2cccc(Cl)c2)CC1`, the “Percent Effect” value is reported as -7.301%.
For `CC(C)c1nnc(NC(=O)CSCc2cc(=O)n3ccccc3n2)s1`, the “Percent Effect” value was 114.5%.
With `Cc1cc(NC(=O)CN2CCN(c3nccs3)C(C)C2)on1` (stereo not given) the “Percent Effect” value was 108.7%.
In the case of `CNC(=O)c1cc2c(nc1N(C)C)CCN(S(=O)(=O)CC(C)C)CC2.O=C(O)C(F)(F)F`, the “Percent Effect” value is reported as -14.6%.
In the case of `COCC1CN(Cc2cc(C)on2)Cc2cn(CC3CC3)nc21` (stereo not given), the “Percent Effect” value is reported as -5.451%.
With `Cc1noc(COCC(=O)Nc2ncccc2Br)n1` the “Percent Effect” value was -14.88%.
In the case of `COc1cccc(-c2noc(C3CCN(Cc4ccccc4C)C3)n2)c1.Cl` (stereo not given), the “Percent Effect” value is reported as 79.37%.
`COc1c(C2CCCN2Cc2cc(C)no2)c(C)nn1C` (stereo not given) was tested, and the “Percent Effect” value was -10.58%.
In the case of `Cc1cnccc1CN(C)Cc1c[nH]nc1-c1ccc(F)cc1F`, the “Percent Effect” value is reported as -6.627%.
For `Cc1ccc(OCCC(=O)N(C)CC(=O)Nc2cc(C)on2)c(C)c1`, the “Percent Effect” value was 1.593%.
In the case of `c1ccc(CN2CCN(Cc3cnc(C4CCCCO4)nc3)CC2)cc1` (stereo not given), the “Percent Effect” value is reported as 181.4%.
In the case of `CNC(=O)C(C)(C)N1CCC[C@H]1C(=O)NC1CCCC1`, the “Percent Effect” value is reported as 1.106%.
In the case of `CCc1nc(CN(C)C(=O)NCc2cccc(NC(C)=O)c2)cs1`, the “Percent Effect” value is reported as -8.024%.
In the case of `CN(C)C(=O)N1CCc2c(nnn2C)C1COCC1CC1` (stereo not given), the “Percent Effect” value is reported as -5.702%.
For `O=C(NC1CC(=O)N(Cc2cccc(F)c2)C1)c1ccncc1` (stereo not given), the “Percent Effect” value was 2.208%.
`CCC(=O)N1CCCCC1c1nc(O)c2c(n1)CN(S(=O)(=O)CC)CC2` (stereo not given) was tested, and the “Percent Effect” value was 126.4%.
In the case of `COCCN1CCN(CC(=O)N(C)Cc2ccc(C)o2)CC1C` (stereo not given), the “Percent Effect” value is reported as 6.475%.
With `Cc1ccccc1S(=O)(=O)NC(=O)C1(c2cccc(Cl)c2)CC1` the “Percent Effect” value was 3.29%.
For `CN1CCN(C[C@@H]2OC[C@H]3CN(Cc4cccc(F)c4)CC[C@H]32)CC1.O=C(O)C(F)(F)F.O=C(O)C(F)(F)F.O=C(O)C(F)(F)F`, the “Percent Effect” value was -7.407%.
For `Cc1cc(C)c(C(=O)NC(CN2CCCC2)c2ccccc2)c(=O)[nH]1` (stereo not given), the “Percent Effect” value was 1.71%.
With `Cc1ccc2nc(C(=O)N3CC(n4nc(C)cc4C)C3)cn2c1` the “Percent Effect” value was -3.622%.
For `Cc1ccc(F)c(OC2(C(=O)O)CCN(C(=O)c3ccccc3)CC2)c1`, the “Percent Effect” value was -18.21%.
`COc1ccc(CN(C)CC2(O)CCN(C(=O)c3cccn3C)C2)cc1` (stereo not given) was tested, and the “Percent Effect” value was -15.88%.
`Cc1noc(C(C)N2CCc3[nH]c4ccc(Cl)cc4c3C2)n1` (stereo not given) was tested, and the “Percent Effect” value was 55.06%.
In the case of `COc1cccc(-c2n[nH]c3c2CN(C(=O)c2cc(C)n(C)n2)CC3)c1`, the “Percent Effect” value is reported as -0.6407%.
In the case of `Cc1cc(C(=O)Cn2cnnc2[S+](C)[O-])cc(C)c1F` (stereo not given), the “Percent Effect” value is reported as 2.039%.
`O=C(O)C1(n2ccnc2)CCN(Cc2ccc3occc3c2)CC1` was tested, and the “Percent Effect” value was -4.381%.
With `CN1CCN(c2ccc(NC(=O)c3ccccn3)c(C(F)(F)F)c2)CC1` the “Percent Effect” value was -8.677%.
In the case of `CCOc1ncccc1C(=O)NCCN(CC)C1CC1`, the “Percent Effect” value is reported as -2.077%.
`COc1ncc(-c2nccn2-c2ccccc2CN2CCOCC2)cn1` was tested, and the “Percent Effect” value was 4.794%.
In the case of `CCn1cnnc1C1CCN(C(=O)c2cc(F)ccc2OC)CC1`, the “Percent Effect” value is reported as 106.7%.
`CN(Cc1cn[nH]c1-c1ccc(F)cc1)C(=O)CCC1CC1` was tested, and the “Percent Effect” value was -8.61%.
With `O=C(Cn1nnc(-c2cc3ccccc3o2)n1)N1CCOCC1` the “Percent Effect” value was -8.281%.
In the case of `CS(=O)(=O)N[C@H]1CCO[C@]2(CCN(CC3CCOCC3)C2)C1.O=C(O)C(F)(F)F`, the “Percent Effect” value is reported as 0.7443%.
With `Cc1ccc(C(=O)N2Cc3ccccc3C2)cc1N1CCNC1=O` the “Percent Effect” value was -8.111%.
With `O=C(CN1CC(c2nc(Cc3ccccc3)no2)C1)NCC1CCCO1.O=C(O)C(=O)O` (stereo not given) the “Percent Effect” value was 1.544%.
`CN(C)C1CCC2(CCN(Cc3cccnc3)CC2)c2ccccc21.O=C(O)C(F)(F)F.O=C(O)C(F)(F)F.O=C(O)C(F)(F)F` (stereo not given) was tested, and the “Percent Effect” value was 103.9%.
In the case of `Cc1nc(C2CCCN2C(=O)CCOCc2ccccc2)no1` (stereo not given), the “Percent Effect” value is reported as 99.19%.
`Cc1nn(C)c(C)c1CCC(=O)Nc1cn(C)c(=O)n(C)c1=O` was tested, and the “Percent Effect” value was -11.84%.
`Cc1cnn(CC2CCCN2C(=O)c2cn(-c3ccccc3)nc2C)c1` (stereo not given) was tested, and the “Percent Effect” value was -0.04653%.
For `c1ccc(N2CCN(Cc3cnc(C4CCCCO4)nc3)CC2)nc1` (stereo not given), the “Percent Effect” value was 112.3%.
With `N#Cc1ncn(CC(=O)Nc2cc(Cl)ccc2F)n1` the “Percent Effect” value was -2.838%.
`Cc1noc(-c2ccc(N3CCC(C(=O)N4CCCC4)CC3)nc2)n1` was tested, and the “Percent Effect” value was -5.391%.
With `Cc1cc(-n2cncn2)ccc1C(=O)N(CC(F)(F)F)C(C)C` the “Percent Effect” value was -3.659%.
With `CC(C(N)=O)N(C)CCCc1cc(-c2ccc(F)cc2)n(C)n1` (stereo not given) the “Percent Effect” value was 117.2%.
With `Cc1cc(C(=O)N[C@@H]2CCNC[C@H]2O)ccc1Cl` the “Percent Effect” value was -15.13%.
For `CCC(=O)N1CCCC(c2nc(-c3cccnn3)no2)C1` (stereo not given), the “Percent Effect” value was -10.18%.
